Assay [1] addresses T1, Aspartate--tRNA(Asp/Asn) ligase (Mycobacterium tuberculosis (strain ATCC 25618 / H37Rv)) (UniProt P9WFW3).
T1 sequence (whole entry): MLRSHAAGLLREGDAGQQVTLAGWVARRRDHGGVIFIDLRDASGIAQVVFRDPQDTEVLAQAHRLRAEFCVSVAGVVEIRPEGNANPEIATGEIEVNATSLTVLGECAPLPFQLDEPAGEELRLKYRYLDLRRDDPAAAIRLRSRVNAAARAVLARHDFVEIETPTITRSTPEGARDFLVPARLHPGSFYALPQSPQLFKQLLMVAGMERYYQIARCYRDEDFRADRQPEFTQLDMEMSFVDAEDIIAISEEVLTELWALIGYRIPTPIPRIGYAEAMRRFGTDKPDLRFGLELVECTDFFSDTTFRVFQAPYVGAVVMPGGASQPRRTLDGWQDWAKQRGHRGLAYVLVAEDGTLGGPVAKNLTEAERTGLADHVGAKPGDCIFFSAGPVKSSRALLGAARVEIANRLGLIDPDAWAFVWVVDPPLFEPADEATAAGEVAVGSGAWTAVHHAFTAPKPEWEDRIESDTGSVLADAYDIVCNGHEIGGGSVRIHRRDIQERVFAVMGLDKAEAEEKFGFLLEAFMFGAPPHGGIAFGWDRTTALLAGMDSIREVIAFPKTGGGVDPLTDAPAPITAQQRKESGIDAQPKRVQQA
The assay can be described thus: Assay for Asp RNA synthetase-1 from Mycobacterium tuberculosis. The format is functional. Further details: scale not given: direction of the effect not stated beside the values. The note with it: 30 µM.

The target of assay [2] is Shiga toxin 2 (Escherichia coli O157:H7) (UniProt P09385+P09386). The assay is described as follows: E. coli 0.157:H7 Shiga Toxin SOP - stx2 screening assay. The format is functional. Further details: scale not given: direction of the effect not stated beside the values. To be noted: 30 µM.

With `CN(Cc1ccc2c(c1)OCO2)Cc1nc2c(cnn2C)c(=O)[nH]1`, the figures for the Percent Effect in assay [1] and in assay [2] were -0.843% and 27.6%, respectively.
On to `COc1ccc(C2CCCN2S(=O)(=O)N(C)CC(C)C)cc1` (stereo not drawn), for which the values for the Percent Effect in assay [1] and in assay [2] were 1.67% and -7.35%, respectively.
For `CCn1c(CN2CCCN(C(=O)OC)CC2)nc2c(F)cccc21`, in that order: -0.656% and 36.3%.
Take `Cn1cc(CN2CC[C@@H]3[C@@H](CCC(=O)N3CCc3c[nH]cn3)C2)cn1`: the Percent Effect in assay [1] is -1.44%; in assay [2] it was -37.6%.
`Cc1nn(C)c2c(=O)n(CC(=O)Nc3cc(Cl)cc(Cl)c3)nnc12`: the Percent Effect in assay [1] is -7.23%; in assay [2] it was -36.8%.
Regarding `O=C(c1cnccn1)N1CCc2onc(CN3CCOCC3)c2C1`, the Percent Effect in assay [1] is -0.84%; in assay [2], -5.1%.
As for `c1ccc(CCCN2CC(n3cccn3)C2)cc1`, the Percent Effect in assay [1] was -4.05%; in assay [2], -12.1%.
For `Cn1cc(-c2nc(CN3CCc4c(ncn4C4CC4)C3)cs2)cn1`, in that order: -0.0232% and -83.4%.
In the case of `CN1CCCC(c2cccc(Cc3ccccc3Cl)n2)C1` (stereo not drawn), the Percent Effect was -5.43% in assay [1] and 6.38% in assay [2].
For `O=C(CN1CCCC1Cn1cncn1)NC(C1CC1)C1CC1` (stereo not drawn), the Percent Effect in assay [1] was 2.42%; in assay [2] it was -2.93%.
The like results for `O=C(CCN1CCCC1c1cccs1)N1CCc2sccc2C1` (stereo not drawn) were, in that order, -0.954% and 1.91%.
Regarding `COc1ccc(CC(=O)N2CCCC2Cn2cccn2)cc1F` (stereo not drawn), the Percent Effect in assay [1] was -0.871%; in assay [2] it was 15.1%.
With `CCC(NC(=O)C1CCN(S(=O)(=O)N(C)C)CC1)c1ccc(C)c(C)c1` (stereo not drawn), the values for the Percent Effect in assay [1] and in assay [2] were 4.22% and -32.8%, respectively.
For `COC(=O)c1cccn1C1CCN(C(=O)c2cc(C)ccc2O)CC1`, the Percent Effect in assay [1] amounted to 3.4%; in assay [2], 21.2%.
For `O=S(=O)(c1cccs1)N1CC[C@H](O)[C@@H]1Cc1ccncc1`, the figures for the Percent Effect in assay [1] and in assay [2] were -0.474% and 2.87%, respectively.
As for `CCS(=O)(=O)N1CCC(c2cc3n(n2)[C@@H](C(F)(F)F)C[C@@H](C)N3)CC1`, the Percent Effect came out at 5.23% in assay [1] and 13% in assay [2].
As to `COCCN1CCC(N(Cc2noc(C3CC3)n2)C(C)=O)C1` (stereo not drawn), the Percent Effect in assay [1] is -1.46%; in assay [2] it was 29.5%.
For `CN(C)C(=O)CN1CCC2(CCN(Cc3nccs3)CC2)C1=O`, in that order: 7.45% and -16.7%.
Take `FC1(F)CCN(Cc2ccccn2)CC12CCN(c1cccnc1)C2` (stereo not drawn): the Percent Effect in assay [1] was 1.08%; in assay [2], -6.96%.
Take `COCc1ccc(CNC(=O)C2=NN(c3ccccc3)C(=O)CN2)cc1`: the Percent Effect was 16.6% in assay [1] and -18.1% in assay [2].
Take `Cc1nn(C)c(C)c1NC(=O)CCn1ncc2c(C)cccc21`: the Percent Effect was 10.1% in assay [1] and -31.5% in assay [2].
Consider `CC(NC(=O)c1nc(=O)[nH][nH]1)c1ccc(OCC2CC2)c(F)c1` (stereo not drawn), for which the Percent Effect is -2.07% in assay [1] and 5.49% in assay [2].
For `CCOC(=O)CN1CCC(C(=O)c2cc(F)ccc2F)CC1`, in that order: -0.233% and -13.5%.
Take `c1cnnc(N2CCCC2CNc2ncnc3ccccc23)c1` (stereo not drawn): the Percent Effect in assay [1] is 3.45%; in assay [2], -33.7%.
As to `CC(C)n1ccc(-c2cc(C(=O)N3CCCC3)c3ccccn23)n1`, the Percent Effect in assay [1] was 2.64%; in assay [2], -41.4%.
For the molecule `Cc1n[nH]c(C2CN(C(=O)c3ccnc(C4CC4)n3)CCO2)n1` (stereo not drawn), the Percent Effect in assay [1] worked out at 1.3%; in assay [2], 28.6%.
The like results for `CN(Cc1cnn(C)c1)C(=O)NCc1nnc2n1CCC2` were, in that order, -10.2% and 4.62%.
As to `COCCC1(CO)CCCN(Cc2ccc(F)c(C)c2)C1` (stereo not drawn), the Percent Effect in assay [1] is 6.95%; in assay [2] it was 15.6%.
Take `COCCN1CCC(CN(CC2CCCO2)C(=O)COC)CC1` (stereo not drawn): the figures for the Percent Effect in assay [1] and in assay [2] were -4.26% and -0.207%, respectively.
Turning to `O=C(c1ccc(OCC2CC2)nc1)N1CCCC(n2cncn2)C1` (stereo not drawn), the Percent Effect in assay [1] was 1.48%; in assay [2], -39.7%.
For `CC(C)c1nnc2n1CCN(C(=O)c1ccc(CN(C)C)cc1)C2`, in that order: -0.75% and 17.3%.
Consider `COC(=O)C(C)(C)NC(=O)C1CC(=O)N(C)C1` (stereo not drawn), for which the values for the Percent Effect in assay [1] and in assay [2] were -1.62% and -22.5%, respectively.
The like results for `O=C(c1ccoc1)N1CCCn2cnc(COCC3CC3)c2C1` were, in that order, -5.91% and -6.53%.
With `CCc1cc(NCCc2ccc(O)cc2)n2nccc2n1`, the Percent Effect in assay [1] came to 5.69%; in assay [2], 5.92%.
In the case of `Cc1ccc2cnn(CCC(=O)Nc3c(C)nn(C)c3C)c2c1`, the Percent Effect is 0.535% in assay [1] and -34.7% in assay [2].
On to `Cc1noc(C)c1CN1C(=O)[C@H]2CC[C@@H]1CN(Cc1cccnc1N)C2`, for which the Percent Effect in assay [1] is 3.56%; in assay [2] it was -24.1%.
As to `Cc1ccc(NCc2cncc3c2CCN(C(=O)C2CC=CC2)C3)nn1`, the Percent Effect was 6.32% in assay [1] and -38% in assay [2].
For the molecule `O=C(NCc1ccc(F)cc1)N1CCC(C2OCCO2)CC1`, the results for the Percent Effect in assay [1] and in assay [2] were 3.59% and 1.94%, respectively.
Regarding `COCCc1noc(CN2CCOC(Cn3nc(C)cc3C)C2)n1` (stereo not drawn), the Percent Effect is -2.55% in assay [1] and -7.72% in assay [2].
Turning to `CC(C)NC(=O)N1CC[C@@H]2CN(Cc3cccc(Cl)c3)S(=O)(=O)[C@@H]2CC1`, the figures for the Percent Effect in assay [1] and in assay [2] were 5.42% and -9.22%, respectively.
As to `CCn1ccnc1CN1CCCN(C(=O)c2cccc(C#N)c2)CC1`, the Percent Effect in assay [1] is 0.189%; in assay [2] it was -8.53%.
In the case of `Cn1cnc2c1CCN(Cc1cccc(OCC(N)=O)c1)C2`, the Percent Effect is -4.08% in assay [1] and -24.5% in assay [2].
Consider `COc1ccc(CN(C)C(=O)NCc2c(C)cc(C)[nH]c2=O)cc1`, for which the Percent Effect in assay [1] was 0.281%; in assay [2], 31.7%.
With `O=C(N[C@@H]1CN(Cc2cccs2)[C@@H]2CCCO[C@@H]21)C1CC1`, the Percent Effect is 4.13% in assay [1] and -24% in assay [2].
With `Cc1cccc(Cn2c3c(ccc2=O)CCN(Cc2ccoc2)CC3)n1`, the Percent Effect came out at 2.51% in assay [1] and 2.55% in assay [2].
On to `O=C(NCc1ccc(OCC2CC2)nc1)c1c(F)cccc1F`, for which the Percent Effect in assay [1] is -0.03%; in assay [2], 0.72%.
With `Cn1c(CN2CCCC2)nnc1C1CCCN(C(=O)C2CCOCC2)C1` (stereo not drawn), the Percent Effect is 2.71% in assay [1] and -6.15% in assay [2].
For `CCc1nc(C2CCCN2CC(=O)Nc2c(C)nn(C)c2C)no1` (stereo not drawn), in that order: 3.31% and -7.62%.
Regarding `CC1CCN(S(=O)(=O)NCC2CCOc3ccccc3C2)CC1` (stereo not drawn), the Percent Effect was 0.0297% in assay [1] and 5.97% in assay [2].

The values are drawn from ChEMBL document CHEMBL3988442, “University of Dundee, Small-Polar-MMV Screening Library” (2021).
